# Reference: PubChem BioAssay (NCATS)
# Results filed as inconclusive are left out. Values without a mark were called inactive. The source made the active and inactive calls. Calls come from the whole dose curve; as a rule, active = well fitted inhibition curve with a large enough effect; inconclusive = small, poorly fitted or top-dose-only effect; inactive = no such curve, though single readings can be large or run the other way.
# Biological target: Cytochrome P450 3A4 (Homo sapiens) (UniProt P08684)
# Test: qHTS for inhibitors of CYP3A4 against the NCATS DSHEA and TCM libraries (AID 1919971);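 note: inhibition lowers luminescence from luciferin made by CYP3A4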
# Conditions: recombinant CYP3A4 enzyme activity, luminescence qHTS; series mostly up to 34.1 µM; activity change, negative = inhibition: at the top concentration
# How it was run: (§1)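 Luminescent P450-Glo format: compounds preincubated 15 min with enzyme and luciferin substrate, reaction run 30-45 min after NADPH regeneration solution. Intraplate controls: ketoconazole for CYP3A4 and CYP2C19, sulfaphenazole for CYP2C9.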
# % is set by controls: 0 for no effect and ±100 for the full control effect.
# Chain of Cytochrome P450 3A4 (Homo sapiens) (P08684 whole entry, looked up): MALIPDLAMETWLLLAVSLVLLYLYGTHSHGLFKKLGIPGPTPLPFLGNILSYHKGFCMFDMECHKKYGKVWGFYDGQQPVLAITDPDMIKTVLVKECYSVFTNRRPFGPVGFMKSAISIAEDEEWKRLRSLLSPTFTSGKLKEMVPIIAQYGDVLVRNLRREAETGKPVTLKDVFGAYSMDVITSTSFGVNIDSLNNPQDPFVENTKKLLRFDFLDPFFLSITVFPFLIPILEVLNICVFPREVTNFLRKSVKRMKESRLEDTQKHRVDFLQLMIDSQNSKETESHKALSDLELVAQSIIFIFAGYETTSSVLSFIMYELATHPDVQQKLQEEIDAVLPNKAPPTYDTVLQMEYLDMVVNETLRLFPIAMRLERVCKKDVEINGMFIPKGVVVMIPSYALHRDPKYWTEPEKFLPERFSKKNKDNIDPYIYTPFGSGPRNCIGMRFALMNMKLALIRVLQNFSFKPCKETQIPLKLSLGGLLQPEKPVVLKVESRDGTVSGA
row,Structure (SMILES),"activity change, negative = inhibition"
1,O=c1ccc2ccccc2o1,10.3%
2,Nc1ccc(C(=O)O)cc1,-12.4%
3,Nc1nc2ncc(CNc3ccc(C(=O)N[C@@H](CCC(=O)O)C(=O)O)cc3)nc2c(=O)[nH]1,-2.26%

# Biological target: Cytochrome P450 2D6 (Homo sapiens) (UniProt P10635)
# Test: qHTS for inhibitors of CYP2D6 against the NCATS DSHEA and TCM libraries (AID 1919972)
# Conditions: CYP2D6 enzymatic inhibition, luminescence qHTS; series mostly up to 34.1 µM; activity change, negative = inhibition: at the top concentration
# How it was run: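 Luminescent P450-Glo read-out of CYP2D6 turnover of a luciferin substrate after NADPH-driven reaction of 30-45 min at room temperature. Compounds were first preincubated 15 min with enzyme at titrated concentrations; quinidine was the intraplate control.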
# Chain of Cytochrome P450 2D6 (Homo sapiens) (P10635 whole entry, looked up): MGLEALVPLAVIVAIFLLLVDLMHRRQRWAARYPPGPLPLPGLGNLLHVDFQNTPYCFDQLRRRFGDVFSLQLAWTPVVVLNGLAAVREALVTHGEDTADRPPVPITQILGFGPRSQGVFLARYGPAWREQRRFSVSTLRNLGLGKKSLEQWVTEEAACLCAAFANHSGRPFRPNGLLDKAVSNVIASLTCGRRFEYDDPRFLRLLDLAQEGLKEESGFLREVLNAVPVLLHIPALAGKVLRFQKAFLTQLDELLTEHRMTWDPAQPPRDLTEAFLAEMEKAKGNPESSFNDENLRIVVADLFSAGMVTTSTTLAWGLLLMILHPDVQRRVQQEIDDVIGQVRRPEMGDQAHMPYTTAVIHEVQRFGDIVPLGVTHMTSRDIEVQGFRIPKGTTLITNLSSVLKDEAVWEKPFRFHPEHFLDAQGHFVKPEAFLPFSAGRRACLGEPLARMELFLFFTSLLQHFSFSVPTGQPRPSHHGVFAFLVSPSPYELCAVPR
row,Structure (SMILES),"activity change, negative = inhibition"
1,O=c1ccc2ccccc2o1,0.232%
2,C/C=C/c1ccc(OC)cc1,-2.99%
3,Nc1ccc(C(=O)O)cc1,-1.13%
4,Nc1nc2ncc(CNc3ccc(C(=O)N[C@@H](CCC(=O)O)C(=O)O)cc3)nc2c(=O)[nH]1,-2.22%

# Biological target: Cytochrome P450 2C9 (Homo sapiens) (UniProt P11712)
# Test: qHTS for inhibitors of CYP2C9 against the NCATS DSHEA and TCM libraries (AID 1919973);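 note: luminogenic pro-luciferin CYP2C9 substrate turned into luciferin with NADPH regeneration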
# Conditions: recombinant CYP2C9 enzyme activity, luminescence; series mostly up to 34.1 µM; activity change, negative = inhibition: at the top concentration
# How it was run: as §1
# Chain of Cytochrome P450 2C9 (Homo sapiens) (P11712 whole entry, looked up): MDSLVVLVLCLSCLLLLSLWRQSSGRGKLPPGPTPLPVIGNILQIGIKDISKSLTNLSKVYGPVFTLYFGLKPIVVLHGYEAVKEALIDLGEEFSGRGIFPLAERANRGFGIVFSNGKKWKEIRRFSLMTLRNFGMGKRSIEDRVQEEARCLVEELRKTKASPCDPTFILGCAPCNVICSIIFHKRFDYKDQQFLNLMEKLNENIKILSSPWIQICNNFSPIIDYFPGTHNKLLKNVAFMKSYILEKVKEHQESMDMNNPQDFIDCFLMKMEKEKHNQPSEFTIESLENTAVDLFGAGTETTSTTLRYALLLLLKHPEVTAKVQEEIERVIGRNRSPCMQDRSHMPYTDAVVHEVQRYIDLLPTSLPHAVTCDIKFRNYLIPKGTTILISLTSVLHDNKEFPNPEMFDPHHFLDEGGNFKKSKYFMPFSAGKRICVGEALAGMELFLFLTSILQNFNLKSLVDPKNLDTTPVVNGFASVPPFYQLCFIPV
row,Structure (SMILES),"activity change, negative = inhibition"
1,O=c1ccc2ccccc2o1,19.9%
2,C/C=C/c1ccc(OC)cc1,-12%
3,C=CCc1ccc(O)c(OC)c1,-21.7%
4,Nc1ccc(C(=O)O)cc1,-18.7%
5,Nc1nc2ncc(CNc3ccc(C(=O)N[C@@H](CCC(=O)O)C(=O)O)cc3)nc2c(=O)[nH]1,-25.3%

# Biological target: Cytochrome P450 2C19 (Homo sapiens) (UniProt P33261)
# Test: qHTS for inhibitors of CYP2C19 against the NCATS DSHEA and TCM libraries (AID 1919974);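 note: luminescence from luciferin released by CYP2C19 oxidation of a pro-luciferin substrate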; note: potency is the fitted concentration of half-maximal effect
# Conditions: CYP2C19 enzyme inhibition, luminescence qHTS; series mostly up to 34.1 µM; activity change, negative = inhibition: at the top concentration
# How it was run: as §1
# Chain of Cytochrome P450 2C19 (Homo sapiens) (P33261 whole entry, looked up): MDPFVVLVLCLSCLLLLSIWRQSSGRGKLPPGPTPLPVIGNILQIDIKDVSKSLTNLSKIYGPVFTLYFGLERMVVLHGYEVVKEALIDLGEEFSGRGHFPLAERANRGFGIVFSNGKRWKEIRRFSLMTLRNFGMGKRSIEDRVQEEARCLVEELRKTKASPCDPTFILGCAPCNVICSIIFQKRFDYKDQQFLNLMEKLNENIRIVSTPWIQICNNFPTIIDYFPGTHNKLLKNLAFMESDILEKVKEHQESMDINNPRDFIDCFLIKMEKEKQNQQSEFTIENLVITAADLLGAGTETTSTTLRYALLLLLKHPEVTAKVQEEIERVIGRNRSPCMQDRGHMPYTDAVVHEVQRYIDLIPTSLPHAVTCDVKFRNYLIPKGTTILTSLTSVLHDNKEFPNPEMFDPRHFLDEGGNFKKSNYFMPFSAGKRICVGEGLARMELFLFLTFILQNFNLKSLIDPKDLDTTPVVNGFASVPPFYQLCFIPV
Structure (SMILES),"activity change, negative = inhibition",Potency
O=c1ccc2ccccc2o1,24.3%,–
C/C=C/c1ccc(OC)cc1,–,15.8 µM (active)
Nc1nc2ncc(CNc3ccc(C(=O)N[C@@H](CCC(=O)O)C(=O)O)cc3)nc2c(=O)[nH]1,–,3.55 µM (active)
